Test results from PubChem BioAssay.
Where “and” joins values, the source holds several entries; their conditions need not be identical. Identical values can stand only once. Inconclusive results are not listed. Calls of active or inactive are those of the source.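 How the source made its calls, unless noted: active means normalized viability below 100% at a tested concentration; inactive means the rest.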

What was measured:
[1] = growth inhibition of DIPG glioma cells, dose response, cell-based, SU-DIPG-XVII, MIPE5.0, CellTiter-Glo, qHTS (AID 1347060; cut-off not given, nearly all actives have AC50 up to about 26 µM;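 on AC50: cells exposed to compound for 48 hours before viability readout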); conditions: SU-DIPG-XVII viability, CellTiter-Glo ATP luminescence
[2] = growth inhibition of DIPG glioma cells, dose response, cell-based, JHH-DIPG-1, MIPE4.0, CellTiter-Glo, qHTS (AID 1347062; cut-off not given, nearly all actives have AC50 up to about 27 µM;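 on AC50: cells exposed to compound for two days before readout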); conditions: JHH-DIPG-1 viability, CellTiter-Glo ATP luminescence
[3] = growth inhibition of DIPG glioma cells, dose response, cell-based, SU-DIPG-IV, MIPE4.0, CellTiter-Glo, qHTS (AID 1347063; cut-off not given, nearly all actives have AC50 up to about 30 µM;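 further: compound exposure lasted 48 hours before the viability readout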); conditions: SU-DIPG-IV viability, CellTiter-Glo ATP luminescence
[4] = growth inhibition of DIPG glioma cells, dose response, cell-based, SU-DIPG-XIII, MIPE5.0, CellTiter-Glo, qHTS (AID 1347064; cut-off not given, nearly all actives have AC50 up to about 23 µM;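 on AC50: cells exposed to compound for 48 hours before the viability read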); conditions: SU-DIPG-XIII viability, CellTiter-Glo ATP luminescence
[5] = viability loss in pontine glioma line – cell-based, SU-DIPG-XXV, MIPE5.0, CellTiter-Glo, qHTS, dose response (AID 1347065; cut-off not given, nearly all actives have AC50 up to about 26 µM;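 further: cells exposed to compound for 48 hours before ATP readout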); conditions: CellTiter-Glo ATP luminescence
[6] = SU-DIPG-VI glioma cell viability, MIPE4.0 library, CellTiter-Glo luminescence, qHTS (AID 1347066; cut-off not given, nearly all actives have AC50 up to about 30 µM;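 further: cells exposed to compound for 48 hours before readout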); conditions: CellTiter-Glo ATP luminescence
[7] = sensitizers of A549 cells to miR-34 induction, primary screen, imaging, A549 dox-inducible miR-34, nuclei and caspase counts (AID 1347080;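 active means compounds whose cell count with miR-34 switched on is under 0.7 times the count with it off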); conditions: A549 miR-34 inducible, Hoechst nuclei count, 48 h
[8] = modifiers of HSF1 nuclear foci, imaging, Selleck Cancer Library (AID 1347162; in the data active means plate-normalised HSF1 focus index below about 0.46); conditions: human cells, at 10 µM; SSMD: measured here: HSF1 foci SSMD mean; cell count: measured here: cell number; plate-normalised HSF1 focus index: stronger effect = lower value
[9] = survival rescue of mitochondrial mutant cells in low glucose, primary screen, MELAS cybrids, Rieske KO mouse fibroblasts, CellTiter-Glo (AID 1508586;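 active means mean z-score across replicates of 1.96 or higher in either the MELAS or the Rieske mutant cell line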;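 further: z relative to plate mean and SD of compound and empty wells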)
[10] = ovarian cancer cell viability with rucaparib, profiling panel, oncology-focused library, rucaparib conditional (AID 1508598); conditions: patient-derived ovarian cancer cells, CellTiter-Glo viability, 144 h, stronger effect = lower value
[11] = JHH-DIPG-1 glioma cell viability, MIPE5.0 library, CellTiter-Glo luminescence, qHTS (AID 1347067; cut-off not given, nearly all actives have AC50 up to about 26 µM;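 further: cells exposed to compound for 48 hours before readout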); conditions: JHH-DIPG-1 glioma viability, CellTiter-Glo ATP luminescence
[12] = SU-DIPG-XXV glioma cell viability, MIPE5.0 library, qHTS (AID 1347068; cut-off not given, nearly all actives have IC50 up to about 30 µM;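 on IC50: cells exposed to compound for 48 hours before viability readout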)
[13] = stronger effect = lower value, cell number ratio, induced over uninduced
[14] = measured here: relative caspase fold change +Dox/-Dox
[15] = measured here: total cells with miR-34 induction, stronger effect = lower value
[16] = measured here: total cells without miR-34 induction
[17] = MELAS cybrid survival, CellTiter-Glo 48 h, stronger effect = higher value
[18] = Rieske KO mouse fibroblast survival, CellTiter-Glo 72 h
[19] = at 0.000305 µM, OCI-C5x cells, with rucaparib 10 µM, 100% = cells with rucaparib alone
[20] = at 0.000305 µM, OCI-C5x cells, without rucaparib
[21] = at 0.000305 µM, OCI-P5x cells, with rucaparib 20 µM, 100% = cells with rucaparib alone
[22] = at 0.000305 µM, OCI-P5x cells, without rucaparib
[23] = at 0.00122 µM, OCI-C5x cells, with rucaparib 10 µM, 100% = cells with rucaparib alone
[24] = at 0.00122 µM, OCI-C5x cells, without rucaparib
[25] = at 0.00122 µM, OCI-P5x cells, with rucaparib 20 µM, 100% = cells with rucaparib alone
[26] = at 0.00122 µM, OCI-P5x cells, without rucaparib
[27] = at 0.00488 µM, OCI-C5x cells, with rucaparib 10 µM, 100% = cells with rucaparib alone
[28] = at 0.00488 µM, OCI-C5x cells, without rucaparib
[29] = at 0.00488 µM, OCI-P5x cells, with rucaparib 20 µM, 100% = cells with rucaparib alone
[30] = at 0.00488 µM, OCI-P5x cells, without rucaparib
[31] = at 0.0195 µM, OCI-C5x cells, with rucaparib 10 µM, 100% = cells with rucaparib alone
[32] = at 0.0195 µM, OCI-C5x cells, without rucaparib
[33] = at 0.0195 µM, OCI-P5x cells, with rucaparib 20 µM, 100% = cells with rucaparib alone
[34] = at 0.0195 µM, OCI-P5x cells, without rucaparib
[35] = at 0.0781 µM, OCI-C5x cells, with rucaparib 10 µM, 100% = cells with rucaparib alone
[36] = at 0.0781 µM, OCI-C5x cells, without rucaparib
[37] = at 0.0781 µM, OCI-P5x cells, with rucaparib 20 µM, 100% = cells with rucaparib alone
[38] = at 0.0781 µM, OCI-P5x cells, without rucaparib
[39] = at 0.313 µM, OCI-C5x cells, with rucaparib 10 µM, 100% = cells with rucaparib alone
[40] = at 0.313 µM, OCI-C5x cells, without rucaparib
[41] = at 0.313 µM, OCI-P5x cells, with rucaparib 20 µM, 100% = cells with rucaparib alone
[42] = at 0.313 µM, OCI-P5x cells, without rucaparib
[43] = at 1.25 µM, OCI-C5x cells, with rucaparib 10 µM, 100% = cells with rucaparib alone
[44] = at 1.25 µM, OCI-C5x cells, without rucaparib
[45] = at 1.25 µM, OCI-P5x cells, with rucaparib 20 µM, 100% = cells with rucaparib alone
[46] = at 1.25 µM, OCI-P5x cells, without rucaparib
[47] = at 5 µM, OCI-C5x cells, with rucaparib 10 µM, 100% = cells with rucaparib alone
[48] = at 5 µM, OCI-C5x cells, without rucaparib
[49] = at 5 µM, OCI-P5x cells, with rucaparib 20 µM, 100% = cells with rucaparib alone
[50] = at 5 µM, OCI-P5x cells, without rucaparib

CC(C)c1ccccc1Cc1cc(C(=O)Nc2ccc(S(=O)(=O)c3ccccc3C(C)(C)C)cc2)c(O)c(O)c1O
-0.101: z-score [9, 18]
0.84: fold change [7, 14]
2090: cell count [7, 15]
7240: cell count [8]
active: AC50 [1] 23.5 µM | AC50 [2] 23.5 µM | AC50 [3] 23.5 µM | AC50 [4] 20.9 µM | AC50 [5] 23.5 µM | AC50 [6] 9.35 µM | z-score [9, 17] 2.95 | viability [10, 45] 98.8% | viability [10, 46] 97.4% | viability [10, 47] 21.8% | viability [10, 48] 90.4% | viability [10, 49] 10.9% | viability [10, 50] 21.5%
-1.79: SSMD [8]
2260: cell count [7, 16]
inactive: fold change [7, 13] 0.928 | plate-normalised HSF1 focus index [8] 0.912 | viability [10, 19] 105% | viability [10, 20] 115% | viability [10, 21] 124% | viability [10, 22] 124% | viability [10, 23] 103% | viability [10, 24] 119% | viability [10, 25] 117% | viability [10, 26] 116% | viability [10, 27] 113% | viability [10, 28] 116% | viability [10, 29] 117% | viability [10, 30] 121% | viability [10, 31] 110% | viability [10, 32] 109% | viability [10, 33] 118% | viability [10, 34] 114% | viability [10, 35] 110% | viability [10, 36] 111% | viability [10, 37] 119% | viability [10, 38] 114% | viability [10, 39] 101% | viability [10, 40] 112% | viability [10, 41] 112% | viability [10, 42] 110% | viability [10, 43] 106% | viability [10, 44] 118%

Cc1[nH]c(/C=C2\C(=O)Nc3ccc(S(=O)(=O)N(C)c4cccc(Cl)c4)cc32)c(C)c1C(=O)N1CCN(C)CC1
7040: cell count [8]
inactive: plate-normalised HSF1 focus index [8] 1.1
1.63: SSMD [8]
active: AC50 [1] 9.34 µM | AC50 [2] 20.9 µM | AC50 [3] 23.5 µM | AC50 [4] 7.42 µM | AC50 [5] 7.42 µM | AC50 [6] 11.8 µM | AC50 [11] 8.33 µM

NC1(c2ccc(-c3nc4ccn5c(=O)[nH]nc5c4cc3-c3ccccc3)cc2)CCC1
4130: cell count [7, 15]
-0.0056: z-score [9, 18]
inactive: fold change [7, 13] 0.999 | plate-normalised HSF1 focus index [8] 1.19 | z-score [9, 17] -0.154 | viability [10, 19] 119% | viability [10, 20] 118% | viability [10, 21] 117% | viability [10, 22] 108% | viability [10, 23] 119% | viability [10, 24] 126% | viability [10, 25] 102% | viability [10, 26] 112% | viability [10, 27] 111% | viability [10, 28] 129% | viability [10, 29] 103% | viability [10, 30] 106% | viability [10, 31] 110% | viability [10, 32] 119% | viability [10, 33] 100% | viability [10, 34] 104% | viability [10, 35] 119% | viability [10, 36] 133% | viability [10, 39] 131% | viability [10, 40] 141% | viability [10, 42] 110% | viability [10, 43] 107% | viability [10, 44] 150% | viability [10, 46] 103% | viability [10, 47] 134% | viability [10, 48] 144% | viability [10, 49] 104% | viability [10, 50] 106%
6650: cell count [8]
4140: cell count [7, 16]
active: AC50 [1] 16.6 µM | AC50 [2] 23.5 µM | AC50 [3] 14.8 µM | AC50 [4] 6.61 µM | AC50 [5] 1.86 µM | AC50 [11] 6.61 µM | IC50 [12] 18.6 µM | viability [10, 37] 98.1% | viability [10, 38] 98.2% | viability [10, 41] 90.4% | viability [10, 45] 88.6%
3.02: SSMD [8]
1.72: fold change [7, 14]

CN1CC[C@@H](c2c(O)cc(O)c3c(=O)cc(-c4ccccc4Cl)oc23)[C@@H](O)C1
active: AC50 [1] 0.468 µM | AC50 [2] 0.105 µM | AC50 [3] 0.0743 µM | AC50 [4] 0.332 µM | AC50 [5] 0.468 µM | AC50 [11] 0.59 µM

O=C1NC(=O)/C(=C/c2ccc3c(c2)OC(F)(F)O3)S1
9160 and 6280: cell count [7, 16]
inactive: outcome [1] | outcome [2] | outcome [3] | outcome [4] | outcome [5] | outcome [11] | outcome [12] | fold change [7, 13] 0.88 and 0.952
1.16 and 0.645: fold change [7, 14]
8070 and 5980: cell count [7, 15]

c1ccc2c(CCNc3ccc(Nc4ccncc4)cc3)c[nH]c2c1
6510: cell count [8]
2490: cell count [7, 16]
2540: cell count [7, 15]
-0.307: z-score [9, 18]
-0.197: SSMD [8]
1.37: fold change [7, 14]
inactive: fold change [7, 13] 1.02 | plate-normalised HSF1 focus index [8] 0.99 | z-score [9, 17] -0.455 | viability [10, 19] 116% | viability [10, 20] 111% | viability [10, 21] 114% | viability [10, 22] 116% | viability [10, 23] 116% | viability [10, 24] 111% | viability [10, 25] 117% | viability [10, 26] 121% | viability [10, 27] 116% | viability [10, 29] 112% | viability [10, 30] 119% | viability [10, 31] 111% | viability [10, 32] 105% | viability [10, 33] 111% | viability [10, 34] 122% | viability [10, 35] 104% | viability [10, 36] 111% | viability [10, 37] 112% | viability [10, 38] 122% | viability [10, 39] 110% | viability [10, 40] 101% | viability [10, 42] 110% | viability [10, 43] 107% | viability [10, 44] 107% | viability [10, 46] 104% | viability [10, 48] 106%
active: AC50 [1] 18.6 µM | AC50 [2] 18.7 µM | AC50 [3] 18.7 µM | AC50 [4] 20.9 µM | AC50 [5] 26.3 µM | AC50 [11] 23.5 µM | IC50 [12] 5.9 µM | viability [10, 28] 99.7% | viability [10, 41] 99.7% | viability [10, 45] 94.3% | viability [10, 47] 25.5% | viability [10, 49] 78.5% | viability [10, 50] 99%
